# HCMV inh = human cytomegalovirus inhibition. HFF cells, HCMV-luciferase reporter, 72 h; hits give low values. activity change, negative = inhibition, % at 57.5 µM. 410,000 compounds, 4.5% hits; in the data active means activity change below about -60%; inconclusive means no clear call, values can overlap the other calls; inactive means above about -39%
#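 Compounds were evaluated in HFFs infected with an HCMV luciferase reporter virus (MOI 1 PFU/cell). Luciferase in lysates collected 72 h post infection served as the replication measure.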
# Lassa entry inh = inhibitors of Lassa virus binding or cell entry; Lassa virus pseudotype entry inhibition, cell reporter; Potency, µM (series often up to 37.9 µM), for the others: at the top dose activity change, negative = inhibition, usual class: inhibitors; 300,000 compounds, 1.2% hits; calls by dose curve; tested in HEK293 cells; further: potency means the concentration at half of the fitted maximal effect; nearly all actives have a fitted effect of over 50% in size
# Marburg entry inh = blocks Marburg virus binding to or entry into cells; AID 540276; Marburg virus pseudotyped entry inhibition, cell reporter; 300,000 compounds, 1.8% hits; Potency, µM (highest dose often 37.8 µM), without a hit: at the highest dose activity change, negative = inhibition, usual class: inhibitors; calls by dose curve; tested in HEK293 cells; further: potency means the concentration at half of the fitted maximal effect
# HCV inh = inhibitors of hepatitis C virus infection. Potency, µM (titrated, usually from 41.8 µM), for the others: top-dose activity change, negative = inhibition, actives largely listed as inhibitors. Huh7.5.1 HCVcc-Cre infection, luciferase reporter, 44 h. 340,000 compounds, 3.4% hits. AID 651820; further: potency means the concentration at half of the fitted maximal effect
#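 1,000 cells/well; 4 h culture; + compound; + HCVcc-Cre (~0.5 moi); 44 h; luciferase substrate, RT 15 min; read 15 sec.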
# Pf growth 48h = P. falciparum growth inhibition at 48 hours (one generation). 310,000 compounds, 5.9% hits. P. falciparum luciferase growth in erythrocytes, 48 h. AID 504832. Potency, µM (titrated, usually from 28.7 µM), inactives show at the top dose activity change, negative = inhibition, actives largely listed as inhibitors; further: potency means the concentration at half of the fitted maximal effect
#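 Luminescence readout; reporter = integrated firefly luciferase in P. falciparum. RBC culture at 2% hematocrit, 0.1% parasitemia final, 37 C/5% CO2; decreased signal taken as growth inhibition.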
# Pf growth 96h = inhibits malaria parasite growth, 96 h; P. falciparum luciferase reporter growth, 96 h; Potency, µM (doses to about 28.7 µM), inactives show at the highest dose activity change, negative = inhibition, usual class: inhibitors; 320,000 compounds, 6.9% hits; further: potency means the concentration at half of the fitted maximal effect
#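 Luminescence readout: decreased luciferase signal marks inhibited growth of reporter-expressing P. falciparum in infected red cells (2% hematocrit, 0.05% parasitemia final), exposed to compound two generations (96 h, 37 C, 5% CO2).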
# An asterisk follows results filed as active; ? = inconclusive; . = not tested or not shown; + = active, no number; [ ] = remark or other dose. Rows were chosen to be rich in hits. Some 14% of all compounds tested hit in one or more screens of this group. Unless noted, the call rests on the fitted dose curve; in most records, active means well fitted inhibition curve with a large enough effect; inconclusive means small, poorly fitted or top-dose-only effect, or another doubt; inactive means no such curve, though single readings can be large or run the other way. On the % scale 0 is the no-effect control and ±100 the full control effect.
SMILES,HCMV inh,Lassa entry inh,Marburg entry inh,HCV inh,Pf growth 48h,Pf growth 96h
COc1ccc(/C=C(\C#N)C(=O)NCCc2ccccc2)cc1OCc1ccccc1,-14,?,11µM*,?,-16%,?
COc1ccc(C2=C(Nc3ccc(C)cc3)c3ccccc3C2=O)cc1,-22,-16%,1%,-25%,0.83µM*,-15%
NS(=O)(=O)c1ccc(N/N=C/c2cn(-c3ccccc3)nc2-c2ccccc2)c([N+](=O)[O-])c1,-81*,.,.,10µM*,4.1µM*,?
CN1CCN(CCNC(=O)c2cnn(-c3cccc(Cl)c3)c2C2CCN(C(=O)OC(C)(C)C)CC2)CC1,-23,-1%[46.1 µM],.,.,.,.
COc1cc(/C=N/NC(=O)c2ccccc2Cl)ccc1Oc1ccc([N+](=O)[O-])cn1,?,.,.,11µM*,-18%,?
COc1ccccc1NC(=O)CSc1nc2c(oc3ccccc32)c(=O)n1-c1ccccc1F,23,.,-10%[46.1 µM],.,.,.
COc1cccc(C(=O)Nc2cccc(C(=O)OCc3cc(=O)n4c5c(sc4n3)CCCC5)c2)c1,-10,19%[46.1 µM],.,.,.,.
COc1cc(NC(=O)CSc2nc3[nH]ncc3c(=O)n2-c2ccccc2C)cc(OC)c1OC,46,1%,3%,-11%,10µM*,6%
Cc1cc(NCc2ccccn2)nc2ccccc12,-6,17%,-2%,-10%,.,?
CCN1CCN(S(=O)(=O)c2ccc(Cl)c(C(=O)N(CC)Cc3ccccc3)c2)CC1,-18,-10%,-7%,?,?,-1%
O=C1NC(=O)C(C2CCCCCC2)C(=O)N1,-66*,22%[46.1 µM],15%[46.1 µM],8%,.,.
COc1ccc(-c2cc(-c3ccccc3)c(C#N)c(S(C)=O)n2)cc1 (centres undefined),-99*,?,?,22µM*,.,9%
COC(=O)CSc1nc2sc3c(c2c(=O)n1-c1ccccc1)CCN(C)C3,45,0%,5%,?,?,.
CCN(CC)CCN1CCn2c3c(c4cc(C)ccc42)CCCC31 (centres undefined),?,?,?,8.9µM*,3.7µM*,9.3µM*
Nc1nc(SCC(=O)Nc2ccc3c(c2)OCO3)n[nH]1,-25,23%,16%,-25%,-5%,28%
O=C(c1cnn2c(C(F)F)cc(C3CC3)nc12)N1CCc2ccccc2C1,19,?,?,8.9µM*,-23%,24%
CCOc1ccc(NC(=O)CSc2nc3ccccc3nc2N2CCCC2)cc1,-6,.,.,-10%,-17%,12µM*
N/C(=N\OC(=O)COc1ccc(Cl)cc1)c1ccc(Cl)cc1,0,9%,8%,5%,11%,39%
COc1ccccc1CNC(=O)C(C)n1c(=O)cc(C(F)(F)F)c2c(C)nn(C)c21 (centres undefined),2,20%[46.1 µM],.,.,.,.
CN(C)c1ccc(-c2ccnc3c2CC(C)(C(=O)Nc2cccc(Oc4ccccc4)c2)O3)cc1 (centres undefined),5,.,.,.,.,.
CN(Cc1cccc(Cl)c1Cl)C(=O)c1ccccc1SCC(=O)N1CCCC1,-5,-23%,?,22µM*,.,.
COc1ccc(Br)cc1C(=O)Nc1ccc(C(=O)O)cc1,30,6%[46.1 µM],0%[46.1 µM],?,-1%,30%
COc1ccc(Nc2nnc(-c3ccc(C)cc3)c3ccccc23)cc1C(=O)N1CCCCC1,-73*,?,?,?,6.6µM*,1.2µM*
Cc1ccc(C(c2c(NC(=O)c3ccco3)sc(C)c2C)N2CCOCC2)cc1 (centres undefined),-13,.,.,.,.,.
Cc1sc(N)nc1-c1ccc(Oc2ccccc2)cc1,21,.,.,14µM*,63%,?
SMILES,HCMV inh,Lassa entry inh,Marburg entry inh,HCV inh,Pf growth 48h,Pf growth 96h
COc1ccc(/C=N\NC(=O)c2ccc(-c3ccccc3)cc2)cc1COC(C)=O,-35,?,-28%,?,-16%,?
Cc1ccc(Cl)cc1NC(=S)NCCCSC1CCCCC1,-34,?,?,10µM*,-21%,?
COc1ccc2[nH]c(C(=O)N3CCc4ccccc4C3)c(C)c2c1,-37,.,.,11µM*,?,?
COc1ccc(OC)c(Nc2nc3ccccc3n3c(C)nnc23)c1,0,10%[46.1 µM],11%[46.1 µM],.,.,.
Cc1ccc(-c2cccc(C(=O)NCc3ccccc3)n2)c2ccccc12,27,?,-20%,?,?,13µM*
CCC1=C(O)CC(O)=C(C2NNC(CCC(=O)O)C2C2NC3CCCCC3N2C)C1 (centres undefined),.,.,5%[46.1 µM],.,.,.
O=C(COC(=O)c1ccc[nH]c1=O)Nc1ccc(N2CCCCC2)cc1,-75*,.,.,-25%,.,.
Cc1cc(C(=O)CSc2nc3ccccc3c(=O)n2C)c(C)n1Cc1ccc2c(c1)OCO2,-11,?,?,1.6µM*,-10%,-6%
CC(=O)N/C(=C\c1ccc(F)cc1)C(=O)OCc1ccccc1,49,2%,?,18%,3%,?
Cc1ccccc1NC(=O)NCC1CCN(c2ccc(S(=O)(=O)N3CCOCC3)cc2)CC1,2,-16%,-6%,35µM*,?,23%
COc1ccc(S(=O)(=O)N2CCCCCC2)cc1C(=O)NCc1cccs1,-8,-26%,-2%,?,15µM*,?
CC(=O)c1ccc(N2CCN(C(=O)C(=O)c3cn(CC(=O)N4CCCCCC4)c4ccccc34)CC2)cc1,-25,9%,-15%,-24%,?,?

# Screening data from PubChem BioAssay.
